Compound activity: PubChem BioAssay, National Center for Advancing Translational Sciences (NCATS)
Compounds with a hit are over-represented: about 21% of the library has one in this group of screens.
NS1 function inh: qHTS Assay for Inhibitors of Influenza NS1 Protein Function; 0.4% of 270,000 active; Potency, µM (top dose mostly 46.1 µM); AID 2326, 2010; note: actives are rising curves; nearly all actives have a fitted effect of over 50% in size
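Compounds were scored for reversing the slow growth caused by influenza A NS1 in S. cerevisiae, measured by optical density at 600 nm. Assay medium contained 2% galactose at pH 6.0; NS1-free yeast of the same strain were the positive control.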
Pf growth 48h: Primary qHTS for delayed death inhibitors of the malarial parasite plastid, 48 hour incubation. 5.9% of 310,000 active. Potency, µM (series often up to 28.7 µM), most hits filed as inhibitors. P. falciparum luciferase growth in erythrocytes, 48 h; active = well fitted inhibition curve with a large enough effect; inconclusive = small, poorly fitted or top-dose-only effect, or another doubt; inactive = no such curve, though single readings can be large or run the other way
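Erythrocytes infected with P. falciparum carrying an integrated firefly luciferase reporter (2% hematocrit, 0.1% parasitemia final) were exposed to compounds in RPMI 1640 with 0.5% Albumax at 37 C, 5% CO2. Growth inhibition was scored as reduced luminescence.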
Pf growth 96h: Primary qHTS for delayed death inhibitors of the malarial parasite plastid, 96 hour incubation | P. falciparum luciferase reporter growth, 96 h | Potency, µM (series often up to 28.7 µM), actives largely listed as inhibitors | 6.9% of 320,000 active | AID 504834, 2011; active = well fitted inhibition curve with a large enough effect; inconclusive = small, poorly fitted or top-dose-only effect, or another doubt; inactive = no such curve, though single readings can be large or run the other way
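Compounds incubated with erythrocytes infected by luciferase-expressing P. falciparum (2% hematocrit, 0.05% parasitemia final) for 96 hours, 37 C in 5% CO2. Growth inhibition scored as decreased luciferase luminescence.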
Shiga toxin inh: A qHTS for Small Molecule Inhibitors of Shiga Toxin. AID 2315, 2010. Vero cells, Shiga toxin protein synthesis inhibition reporter. inhibition, % at 38.7 µM. 9.2% of 290,000 active; in the data active = inhibition mostly above about 28%, no sharp cut-off; inactive = mostly below about 43%
SARS PLpro yeast: qHTS of Yeast-based Assay for SARS-CoV PLP | 0.19% of 330,000 active | Potency, µM (doses to about 32.9 µM), hits mostly activators | AID 485353, 2010 | S. cerevisiae expressing SARS-CoV PLpro, growth rescue; note: nearly all actives have a fitted effect of over 55% in size
CHX counter: Cycloheximide Counterscreen for Small Molecule Inhibitors of Shiga Toxin; cell reporter, cycloheximide protein synthesis inhibition counterscreen; max response, %; 12% of 300,000 active; in the data active = max response mostly above about 13%, no sharp cut-off; inactive = mostly below about 14%; note: read at 38.3 µM for the half of the compounds with a filed dose
Large screens that a line does not name were inactive. Unless noted, calls come from the whole dose curve.

CN(C(=O)CSc1nnc(-c2ccccc2F)n1N)C1CCCCC1	none (no result: NS1 function inh, Shiga toxin inh, CHX counter)
COC(=O)c1ccc(NC(=S)NC2CCCCC2)cc1	Shiga toxin inh 41
CSCc1ccc(C(=O)NCc2ccc(F)cc2)cc1	none
O=C(N/N=C/c1c[nH]c2ccc(Br)cc12)c1ccccn1	Pf growth 96h inconclusive
CCc1ccc(OCCCC(=O)Nc2nccs2)cc1	Pf growth 48h inconclusive, Shiga toxin inh 53, CHX counter 29
Cc1cc(NC(=O)c2ccc3c(c2)OCO3)ccc1NC(=O)c1ccco1	CHX counter 14
Fc1ccccc1CSc1nnnn1-c1ccc2c(c1)OCO2	Pf growth 48h inconclusive, CHX counter 16 (no result: Pf growth 96h)
Cc1nc2ccc(C(=O)N/N=C/c3cc([N+](=O)[O-])ccc3O)cc2[nH]1	none (no result: NS1 function inh)
COc1cccc(-c2cccc(NC(=O)C3CCN(CC4CCOC4)CC3)c2)c1 (centres undefined)	Pf growth 96h inconclusive
COC(=O)CCC/C=C1/SCC(NC(=O)c2ccccc2)C1O (centres undefined)	Pf growth 96h inconclusive (no result: SARS PLpro yeast)
O=C(N/N=C/c1ccoc1)c1ccc([N+](=O)[O-])cc1	none
CCOC(=O)c1c(-c2ccccc2)c2cc(OC)ccc2n1CCCN(C)C	Pf growth 48h 9.3µM
Cc1cc2nccc(-c3ccc(Cl)cc3Cl)n2n1	none
O=C(CCc1ccccc1)Nc1ccc(NC(=O)c2ccco2)nc1	CHX counter 22 (no result: Pf growth 48h, Pf growth 96h)
CC(C)Cc1cc(C(=O)NCc2ccco2)no1	Pf growth 96h inconclusive, Shiga toxin inh 52, CHX counter 32
CC(=O)c1ccc(NC(=S)N2C(C)CCCC2C)cc1 (centres undefined)	Pf growth 48h inconclusive, SARS PLpro yeast inconclusive
O=C1CNC(=O)/C1=C/c1ccc(O)cc1	none
O=C(N/N=C1\CC(c2ccccc2)Oc2ccccc21)c1ccccn1 (centres undefined)	Pf growth 48h inconclusive, Shiga toxin inh 51, CHX counter 15 (no result: NS1 function inh)
CC(=Nc1ccc(O)cc1)c1sc2ccccc2c1O	Shiga toxin inh 95, CHX counter 48
COc1ccccc1N/C=C1/Sc2cc(Cl)ccc2NC1=O	none
Cc1nnc(SCc2cccc(CSc3nnc(C)s3)c2)s1	none (no result: Pf growth 96h)
Cc1cc2nnc(SCC(=O)OC(C)C)n2c2ccccc12	Pf growth 48h inconclusive
CN(Cc1ccc(C(C)(C)C)cc1)C(=O)c1ccc2c(c1)OCO2	Pf growth 48h inconclusive, Pf growth 96h inconclusive (no result: NS1 function inh, Shiga toxin inh, CHX counter)
O=C1CCCN1CC1CCCN(Cc2nc(COc3ccccc3)no2)C1 (centres undefined)	Pf growth 96h 15µM
COc1cccc(C(=O)Nc2cccc(NC(=O)c3cccs3)c2)c1	Pf growth 96h inconclusive, CHX counter 11
c1cnc(-c2noc(CN3CCN(C4C5CC6CC(C5)CC4C6)CC3)n2)cn1 (centres undefined)	none
CCc1ccc(C(=O)Nc2cc(C)on2)o1	Shiga toxin inh 89
COc1cc(/C=C(/C#N)c2nc3ccccc3[nH]2)ccc1Oc1ncccc1[N+](=O)[O-]	Pf growth 48h 15µM, Pf growth 96h inconclusive, CHX counter 13
CCCCOc1ccc(C(=O)N2CCC(C)CC2)cc1	none (no result: Pf growth 96h)
C=CCN(c1ccccc1)S(=O)(=O)c1cccc(C(=O)NCc2ccco2)c1	none (no result: NS1 function inh, Pf growth 48h, Pf growth 96h, Shiga toxin inh, CHX counter)
Cc1cccc(C)c1N(C(=O)c1ccco1)C(C(=O)NC1CCCC1)c1ccncc1 (centres undefined)	none
O=C(CSc1ccc(-c2nc3ccccc3[nH]2)cn1)Nc1ccc2c(c1)OCCO2	CHX counter 18
Cc1cc(Cl)ccc1NC(=S)N1CCOCC1	Pf growth 96h inconclusive
COc1ccc(CN2CCN(CCCc3ccccc3)C(CCO)C2)c(O)c1 (centres undefined)	Pf growth 48h inconclusive, Pf growth 96h 2.9µM
COc1ccccc1-c1noc(CCC(=O)Nc2cccc(C)c2)n1	none
O=C(O)c1ccc(COc2ccccc2Cl)cc1	Shiga toxin inh 145.2, CHX counter 28.5 (no result: Pf growth 96h)
CCCCNC(=O)c1ccccc1SCC(=O)NC1CCCCCCC1	Pf growth 48h inconclusive (no result: NS1 function inh, Shiga toxin inh, CHX counter)
CC(=O)c1ccc(Nc2ncnc3c2oc2ccccc23)cc1	NS1 function inh inconclusive, Shiga toxin inh 66, CHX counter 57
COc1cnc(-c2ccccn2)nc1Oc1ccc(F)cc1F	Pf growth 48h 10µM, Pf growth 96h 10µM, CHX counter 33 (no result: NS1 function inh)
Cc1noc(C)c1COC(=O)CCOc1ccccc1	NS1 function inh inconclusive
Cc1ccc(C(=O)NCCc2nnc3ccc(SCC(=O)Nc4ccccc4C)nn23)cc1	Pf growth 48h inconclusive, Pf growth 96h 10µM
COc1cc(CNC(C)c2ccccc2)c(Br)cc1OCC(N)=O (centres undefined)	Pf growth 96h 8.3µM (no result: Pf growth 48h)
COC(=O)C(O)(NC(=O)c1ccncc1)C(F)(F)F (centres undefined)	none
Cc1ccc(CCNC(=O)C2CCN(S(=O)(=O)c3ccc4c(c3)oc(=O)n4C)CC2)cc1	none
N/C(=N\OC(=O)Cc1ccccc1)c1cccnc1	CHX counter 20.6
CCN1CCN(C(=O)/C(=C/c2cccs2)NC(=O)c2ccc(C)c(C)c2)CC1	none
CC(=O)Nc1ccc(S(=O)(=O)N2CCN(c3cc(C(F)(F)F)ccn3)CC2)cc1	Pf growth 96h inconclusive
C/C(=N/NC(=O)c1ccc(Br)o1)c1cccs1	Pf growth 96h inconclusive, Shiga toxin inh 123, CHX counter 50 (no result: SARS PLpro yeast)
CCOCCCNC(=O)c1ccc(N2CCOCC2)c(NS(=O)(=O)c2ccc(OC)cc2)c1	none (no result: NS1 function inh)
COCCCn1c(-c2ccccc2Cl)n[nH]c1=S	Pf growth 96h 1.9µM
CCNC(=S)Nc1ccc(Cc2nc3ccccc3[nH]2)cc1	none
CCn1c(CNc2ccc(C(=O)O)cc2)nc2ccccc21	none (no result: SARS PLpro yeast)
CCOC(=O)c1nnn(-c2nonc2N)c1-c1cccs1	none
